# Source: PubChem
# aSyn 5UTR act – Activators via SNCA 5'UTR binding, MLPCN; alpha-synuclein 5'UTR reporter, activators screen; activity score, % (tested at 7.5 µM), hits read low; 300,000 compounds, 7.1% hits; AID 1814, 2009; in the data active = activity score below about -60%
# An asterisk follows results filed as active. The list is a sample of the results.
SMILES,aSyn 5UTR act
c1ccc(N2CCN(c3cnc4ccccc4n3)CC2)cc1,-77*
O=C(Nc1ccc(Cl)c(Cl)c1)Nc1ccc(N2CCCC2)c(S(=O)(=O)Nc2ccccc2Cl)c1,95
CCOC(=O)N1CCN(c2nc(-c3ccc(OC)cc3)no2)CC1,-88*
COc1ccc(-c2noc(-c3ccc(Br)o3)n2)cc1OC,-97*
CCn1c(O)c(/C=C2\C=Nc3ccccc32)sc1=O,-245*
Cc1ccc2oc(-c3cccc(NC(=O)c4ccc(Br)o4)c3)nc2c1,-94*
COc1ccc(Cc2nc(C(=O)Nc3ccccc3)cs2)cc1,-73*
Cc1nn(-c2nc3ccccc3s2)c(N)c1-c1ccc(Cl)cc1,-203*
CCc1ccc(NC(=S)Nc2cc(C(=O)O)ccc2N2CC3CC(C2)c2cccc(=O)n2C3)cc1 (configuration not stated),-114*
COc1cc(C=O)c(Br)cc1OCc1ccc(C)cc1,-204*
Cc1ccc2nc3ccc(N4CCCCCCC4)nn3c(=O)c2c1,-150*
Cc1ccc(-c2csc3nc(-c4ccncc4)[nH]c(=O)c23)cc1,-86*
Cc1ccc(-c2onc3ccc(C(=O)O)cc23)cc1,-200*
CCCCc1c(C)nc2cc(-c3ccco3)[nH]n2c1=O,-68*
Cc1cc(=O)[nH]c2n[nH]c(-c3ccccc3)c12,-63*
CC(C)(C)C(=O)N1CCN(c2nc3ccc(Cl)cc3s2)CC1,-237*
NC(=O)COc1ccc2oc(-c3ccccc3)cc(=O)c2c1,-166*
CCOC(=O)C(NC(=O)c1ccccc1Cl)(Nc1ccc(C)c(C)c1)C(F)(F)F (configuration not stated),-81*
CS(=O)(=O)N1CCN(c2nc3ccccc3s2)CC1,-80*
O=C(CCS(=O)(=O)c1ccccc1)Nc1nc2cc3c(cc2s1)OCO3,-65*
O=C(Nc1ccccn1)c1csc2c1CCCC2,-163*
CCC1CC(C(=O)Nc2ccccc2)C(=O)O1 (configuration not stated),-64*
N#CCCCC#Cc1ccc2c(c1)COc1c3ccccc3nn1-2,77
CC1CCN(CCCOc2ccc(OCc3ccccc3)cc2)CC1,-69*
O=C(COc1ccc2ccccc2c1)Nc1cccnc1Cl,-77*
SMILES,aSyn 5UTR act
N#CC1CC(c2ccccc2)Nc2cc(Cl)ccc2N1 (configuration not stated),-331*
Cc1ccc(NC(=O)ON=C2CCCC2)cc1,-205*
CN(C)c1ccc(C(=O)OCc2ccccc2)cc1,-74*
CCC(=O)c1ccc(OC(=O)N2CCOCC2)cc1,-70*
O=C(COc1ccccc1)Nc1ccccc1Cl,-165*
Cc1ccc(NC(=S)Nc2ccccn2)cc1C,-112*
[O-]/[N+](=C\C=C\c1ccccc1)c1ccccc1,-182*
O=C(Nc1ccc2c(c1)OCCO2)c1ccc(Br)cc1,-78*
Cc1ccc2nc(Cc3ccc(N)cc3)[nH]c2c1,-90*
Cc1nc(Nc2nc3ccccc3o2)nc2c1CCC2,71
Cc1ccnc(NC(=O)CCCNC(=O)c2ccc(Cl)cc2)c1,-182*
O=C(CSc1nc2ccccc2o1)Nc1nc(-c2ccccc2)cs1,-111*
COc1ccc(C)cc1NC(=O)CCc1c(C)nn(-c2ccc(N3CCCCC3)nn2)c1C,-95*
COc1ccc(OCc2cc(C(=O)NC(C)c3cnn(C)c3)no2)c(Cl)c1 (configuration not stated),-106*
COc1cc(OC)nc(NC(=S)NC(=O)c2ccccc2)n1,-69*
COc1ccc(-c2nc(-c3ccccn3)no2)cc1,107
CCOc1cccc(-c2csc(C3COc4ccccc4O3)n2)c1 (configuration not stated),-106*
COc1ccccc1NC(=O)Cn1nnc(C(=O)NCc2cccs2)c1N,86
Cc1cccc2c1OCC/C2=N\NC(=O)COc1ccccc1,-86*
CS(=O)(=O)N1CCN(c2ccc(NC(=O)c3ccc([N+](=O)[O-])o3)cc2)CC1,72
CN(C)C(=O)c1cc(C(=O)c2ccc(Cl)cc2Cl)c[nH]1,-94*
COc1ccc(NC(=O)C(=O)N/N=C\c2ccc(CNC(=O)C(=O)Nc3ccc(C)c(C)c3)o2)c(OC)c1,88
O=c1nc(Nc2ccc(OCc3ccccc3)cc2)sc2ncccc12,-96*
c1ccc(Sc2ccccc2CN2CCCC2)cc1,85
CC(=O)Nc1cccc(C(=O)N/N=C/c2ccc(F)cc2)c1,-115*
SMILES,aSyn 5UTR act
COc1cc(/C=N/NC(=S)NC2CC3CC2C2C=CCC32)ccc1O (configuration not stated),-116*
Cc1ccc(NC(=S)N/C(=N/S(=O)(=O)c2ccccc2)c2ccccc2)cc1,-205*
Cc1ccc(C(=O)/C=C2\NCC(C)NC2=O)cc1 (configuration not stated),59
COC(=O)c1sccc1NC(=O)COc1ccc(F)cc1Cl,-99*
Cc1ccccc1-n1nc(C)c2c(C(=O)NN)cc(-c3ccncc3)nc21,56
O=C1CC(c2ccc3c(c2)OCCO3)Oc2ccccc21 (configuration not stated),-209*
Cc1c(C(=O)Nc2ccc(Br)cc2)cnn1C,-112*
O=C(NCc1cccs1)c1nc(-c2cccs2)no1,-100*
COc1cccc(-c2nc(-c3ccc(NC(=O)c4cccnc4)cc3)no2)c1,-106*
Oc1ccc(N=Nc2ccccc2)cc1,-145*
Cc1cnc(C(=O)Nc2ccc(OC(F)(F)F)cc2)cn1,-239*
O=C(Nc1ccc(F)cc1)Nc1ccc2c(c1)CCC2,-120*
Cc1cc(NC(=O)Nc2ccc3c(ccn3C)c2)sn1,-121*
Cc1ccc(CNc2nc(Cl)c(C#N)s2)cc1,-146*
O=C(N/C(=C/c1cccc(Br)c1)c1nc(=S)[nH][nH]1)c1ccccc1,-77*
COc1ccc(C(=O)COc2ccccc2N2C(=O)C3C4C=CC(C4)C3C2=O)cc1 (configuration not stated),-82*
O=C(N/N=C/c1ccc(Br)s1)c1ccccn1,-96*
Cc1cccc(C(=O)O/N=C(\N)c2ccccn2)c1,70
CCn1ccc(C(=O)Nc2ccccc2Cl)n1,-96*
CC(C)OCCCNC(=O)c1ccc(Br)cc1,-73*
O=C(/C=C/c1ccc2c(c1)OCO2)Nc1nc(-c2ccc(F)cc2)cs1,-62*
O=C(CN1CCCC1)Nc1ccc(NC(=O)Nc2ccccc2)cc1,-194*
Cc1c(CCC(=O)N2CCC(C(=O)O)CC2)c(=O)oc2cc3oc4c(c3cc12)CCCC4,74
O=C(C1=C[C@@H](c2csc3ccccc23)C[C@@H](OCc2ccc(CO)cc2)O1)N1CCN(Cc2ccc3c(c2)OCO3)CC1,69
COc1cc(NC(=O)COc2ccccc2C)ccc1NC(=O)c1ccco1,-68*
SMILES,aSyn 5UTR act
Cc1ccc(/C=N/Nc2nc(Cl)c(Cl)cc2Cl)s1,-141*
COc1ccc(-c2nc(-c3cccc(C)c3)nc(N3CCN(C)CC3)c2C#N)cc1,59
CCOC(=O)c1ccc(NC(=O)Oc2ccccc2)cc1,-66*
COc1ccc2c(c1)CCc1c(C(=O)N(C)c3ccccc3)noc1-2,-132*
COc1ccc(-c2nc3ccccn3c2NCc2ccc3c(c2)OCO3)cc1,-91*
O=[N+]([O-])c1cccc(N/N=C/c2cccc(O)c2O)c1,-110*
CCOC(=O)c1ccc2nc(C)c(CCC(C)=O)c(Cl)c2c1,-108*
C(=N\Nc1nc2ccccc2[nH]1)/c1ccc2ncccc2c1,95
